PubChem BioAssay (Tox21)
Inconclusive results are not listed. Active and inactive are the calls of the source. Unless noted, calls follow the shape of the full dose curve.

What was measured:
[1] = Nuclear factor erythroid 2-related factor 2/antioxidant responsive element (Nrf2/ARE) small molecule agonists: qHTS cell viability counter screen in human keratinocytes (AID 1919968; active = well fitted curve in the direction sought with a large enough effect in the repeat runs; an effect the other way counts as inactive or inconclusive; also: nearly all actives have a fitted effect of over 55% in size)
Method in brief: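 Seed 1,500 KeratinoSens cells per well, then incubate 5 h at 37 C/5% CO2. Add compounds in DMSO and incubate 23 h. Add CellTiter-Fluor, wait 1 h and read fluorescence.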

[2] = Nuclear factor erythroid 2-related factor 2/antioxidant responsive element (Nrf2/ARE) small molecule agonists: luciferase reporter gene qHTS assay in human keratinocytes (AID 1919969); also: nearly all actives have a fitted effect of over 35% in size
[3] = target: Gonadotropin-releasing hormone receptor (Homo sapiens) (UniProt P30968); assay: Human gonadotropin-releasing hormone receptor (GnRHR) small molecule agonists, calcium flux assay in GnRHR-HEK293 cells (AID 1920063); also: nearly all actives have a fitted effect of over 35% in size
Chain of Gonadotropin-releasing hormone receptor (Homo sapiens) (P30968 whole entry, looked up): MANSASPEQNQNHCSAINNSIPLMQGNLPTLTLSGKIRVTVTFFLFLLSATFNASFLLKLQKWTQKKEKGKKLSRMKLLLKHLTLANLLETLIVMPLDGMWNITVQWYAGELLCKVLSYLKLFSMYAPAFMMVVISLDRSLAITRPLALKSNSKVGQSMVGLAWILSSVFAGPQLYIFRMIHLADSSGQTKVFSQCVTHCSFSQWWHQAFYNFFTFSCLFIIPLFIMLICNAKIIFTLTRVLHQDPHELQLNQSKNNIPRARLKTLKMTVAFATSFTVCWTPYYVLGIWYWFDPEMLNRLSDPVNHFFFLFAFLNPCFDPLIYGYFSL
Method in brief: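 Cells: HEK293 stably expressing human GnRHR. Steps: overnight (18 h) culture, 1 h calcium dye loading at 37 C, compound addition, kinetic fluorescence read at 480/540 nm. Each compound tested at 15 concentrations in triplicate.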

[4] = target: KiSS-1 receptor (Homo sapiens) (UniProt Q969F8); assay: Human kisspeptin (KISS1R) small molecule agonists, calcium flux assay in KISS1R-HEK293 cells (AID 1920064; active = well fitted curve in the direction sought with a large enough effect in the repeat runs; an effect the other way counts as inactive or inconclusive)
Chain of KiSS-1 receptor (Homo sapiens) (Q969F8 whole entry, looked up): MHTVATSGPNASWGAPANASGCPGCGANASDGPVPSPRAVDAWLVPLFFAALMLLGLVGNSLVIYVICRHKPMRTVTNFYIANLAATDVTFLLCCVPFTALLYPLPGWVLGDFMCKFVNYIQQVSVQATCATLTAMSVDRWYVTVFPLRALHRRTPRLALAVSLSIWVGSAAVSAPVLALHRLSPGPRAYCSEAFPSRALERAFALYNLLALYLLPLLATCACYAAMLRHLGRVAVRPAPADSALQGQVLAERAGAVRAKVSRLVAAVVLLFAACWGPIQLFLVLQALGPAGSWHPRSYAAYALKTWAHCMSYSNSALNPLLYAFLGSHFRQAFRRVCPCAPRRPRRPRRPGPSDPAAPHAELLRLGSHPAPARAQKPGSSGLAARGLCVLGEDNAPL
Method in brief: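 Cells plated and incubated 18 h; dye added, 1 h at 37 C; compounds in DMSO pinned in; signal read at 480/540 nm every second for 3 min. Each compound tested at 15 concentrations in triplicate.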

[5] = G protein-coupled receptor (GPCR) small molecule agonists, calcium flux assay: HEK293 wild type cell line counter screen (AID 1920065)
Method in brief: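 Counter-screen of the Tox21 10K library for non-specific calcium release: dye-loaded cells received compounds in DMSO and were monitored by kinetic fluorescence (480/540 nm, 3 min). Fifteen concentrations, run in triplicate.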

[6] = p53 small molecule agonists, cell-based qHTS assay with human liver microsomes (AID 1963577)
Method in brief: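 p53RE-bla reporter cells were pre-incubated 5 h at 37 C, then treated with compounds plus human liver microsomes (0.5 mg/mL final) and NADPH (0.5 mg/mL final) for 16 h at 37 C. Beta-lactamase activity was read by LiveBLAzer fluorescence after 2 h at room temperature.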

[7] = p53 small molecule agonists, cell-based qHTS assay with rat liver microsomes: qHTS cell viability counter screen (AID 1963580); also: nearly all actives have a fitted effect of over 45% in size
Method in brief: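 p53RE-bla HCT-116 cells (4,000/well) rested 5 h at 37 C, then given Tox21 compounds in DMSO with rat liver microsomes (0.5 mg/mL final) plus NADPH (0.5 mg/mL final) for 16 h at 37 C. Viability read by CellTiter-Glo luminescence after 30 min at room temperature.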

[8] = p53 small molecule agonists, cell-based qHTS assay: qHTS cell viability counter screen (AID 1963581); also: nearly all actives have a fitted effect of over 45% in size
Method in brief: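 Cells: HCT-116 with p53 response element-driven beta-lactamase. Treatment: 16 h, 37 C, compounds in DMSO. Read: CellTiter-Glo luminescence after 30 min RT.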

[9] = p53 small molecule agonists, cell-based qHTS assay (AID 1963582; active = well fitted activation curve with a large enough effect in the signal ratio in the repeat runs, not every such curve was filed as active; the % refers to the signal ratio)
Method in brief: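 Quantitative HTS in p53RE-bla cells: after a 5 h settling period, compounds delivered in DMSO were left on cells for 16 h at 37 C, and reporter induction was measured as fluorescence following 2 h substrate loading.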

[10] = target: 5-hydroxytryptamine receptor 2A (Homo sapiens) (UniProt P28223); assay: 5-hydroxytryptamine receptor 2A (HTR2A) small molecule antagonists, cell-based qHTS assay (AID 1963586); also: nearly all actives have a fitted effect of over 45% in size
Chain of 5-hydroxytryptamine receptor 2A (Homo sapiens) (P28223 whole entry, looked up): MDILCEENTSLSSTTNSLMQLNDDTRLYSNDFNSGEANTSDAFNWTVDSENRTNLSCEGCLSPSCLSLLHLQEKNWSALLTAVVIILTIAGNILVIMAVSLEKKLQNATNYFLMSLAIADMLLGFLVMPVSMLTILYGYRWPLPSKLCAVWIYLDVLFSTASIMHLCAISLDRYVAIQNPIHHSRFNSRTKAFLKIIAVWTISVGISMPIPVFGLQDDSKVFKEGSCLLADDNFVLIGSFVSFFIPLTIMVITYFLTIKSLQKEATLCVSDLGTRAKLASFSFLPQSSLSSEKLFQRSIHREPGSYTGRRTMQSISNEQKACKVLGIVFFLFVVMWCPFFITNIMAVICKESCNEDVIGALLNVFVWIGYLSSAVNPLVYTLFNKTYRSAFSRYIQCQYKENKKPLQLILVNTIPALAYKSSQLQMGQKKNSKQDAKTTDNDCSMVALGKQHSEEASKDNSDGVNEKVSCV
Method in brief: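 Antagonist-mode intracellular calcium assay: DOI (4 nM) added after 5 min compound pre-incubation at room temperature to dye-loaded HTR2A-CHO cells. Fluorescence followed for 3 min, sampled every second.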

[11] = target: Muscarinic acetylcholine receptor M1 (Homo sapiens) (UniProt P11229); assay: Cholinergic receptor muscarinic 1 (CHRM1) small molecule antagonists, cell-based qHTS assay (AID 1963588); also: nearly all actives have a fitted effect of over 40% in size
Chain of Muscarinic acetylcholine receptor M1 (Homo sapiens) (P11229 whole entry, looked up): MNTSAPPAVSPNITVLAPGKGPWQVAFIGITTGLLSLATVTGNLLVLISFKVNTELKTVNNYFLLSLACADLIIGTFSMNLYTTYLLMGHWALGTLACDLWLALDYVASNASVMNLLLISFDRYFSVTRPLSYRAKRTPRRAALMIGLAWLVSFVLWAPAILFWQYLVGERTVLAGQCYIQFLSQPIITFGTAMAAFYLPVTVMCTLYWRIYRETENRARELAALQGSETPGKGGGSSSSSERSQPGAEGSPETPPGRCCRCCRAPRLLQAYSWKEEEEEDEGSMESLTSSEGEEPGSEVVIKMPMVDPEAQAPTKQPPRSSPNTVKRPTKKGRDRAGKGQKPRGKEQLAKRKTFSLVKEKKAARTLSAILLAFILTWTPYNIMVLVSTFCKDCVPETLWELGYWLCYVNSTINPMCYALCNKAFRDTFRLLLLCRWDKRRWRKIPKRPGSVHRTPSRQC
Method in brief: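 CHRM1-CHO calcium-flux assay, antagonist mode. Cells were seeded 18 h, dye-loaded 1 h at 37 C and given compound for 5 min at RT, then acetylcholine was added at 50nM. FDSS fluorescence was read 3 min; 15 concentrations, three runs.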

[12] = target: Muscarinic acetylcholine receptor M1 (Homo sapiens) (UniProt P11229); assay: Cholinergic receptor muscarinic 1 (CHRM1) small molecule agonists, cell-based qHTS assay (AID 1963589); also: nearly all actives have a fitted effect of over 35% in size
Method in brief: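 Agonist-mode qHTS in CHO cells stably carrying human muscarinic M1. Intracellular calcium is tracked by fluorescence every second after compound transfer; each compound runs at 15 concentrations in three independent runs.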

[13] = target: Beta-2 adrenergic receptor (Homo sapiens) (UniProt P07550); assay: Adrenergic beta2 receptor (ADRB2) small molecule antagonists, cell-based qHTS assay (AID 1963592); also: series mostly up to about 92 µM; nearly all actives have a fitted effect of over 50% in size
Chain of Beta-2 adrenergic receptor (Homo sapiens) (P07550 whole entry, looked up): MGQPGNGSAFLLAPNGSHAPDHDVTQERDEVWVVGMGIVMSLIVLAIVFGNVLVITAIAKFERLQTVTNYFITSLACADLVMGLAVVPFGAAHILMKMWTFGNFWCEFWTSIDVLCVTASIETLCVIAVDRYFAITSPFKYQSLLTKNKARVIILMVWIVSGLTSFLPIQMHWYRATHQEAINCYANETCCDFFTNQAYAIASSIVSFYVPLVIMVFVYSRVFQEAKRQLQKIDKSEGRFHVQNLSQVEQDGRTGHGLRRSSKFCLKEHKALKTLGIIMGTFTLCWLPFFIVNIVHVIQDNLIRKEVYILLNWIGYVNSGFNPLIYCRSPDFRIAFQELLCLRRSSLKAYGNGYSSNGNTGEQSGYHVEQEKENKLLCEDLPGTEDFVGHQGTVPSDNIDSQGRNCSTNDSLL
Method in brief: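 Cells (CHO, stable ADRB2 overexpression) incubated 18-20hr at 37C; compounds added from DMSO; agonist mix (1nM isoproterenol, 100uM IBMX, 25uM Ro-20-1724) added; 0.5hr RT; d2-cAMP and anti-cAMP-cryptate added; 1hr RT; 665/615 nm read.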

[14] = target: Beta-2 adrenergic receptor (Homo sapiens) (UniProt P07550); assay: Adrenergic beta2 receptor (ADRB2) small molecule agonists, cell-based qHTS assay (AID 1963593);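 also: CHO cells stably overexpressing human ADRB2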
Method in brief: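 CHO cells stably over-expressing ADRB2 were plated overnight at 37C, then dosed with compounds plus a stimulation mix containing 100uM IBMX and 25uM Ro-20-1724 for 0.5hr at room temperature. cAMP was measured by HTRF competition, 1hr.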

[15] = target: D(2) dopamine receptor (Homo sapiens) (UniProt P14416); assay: Dopamine D2 receptor (DRD2) small molecule agonists, cell-based qHTS assay (AID 1963594); also: nearly all actives have a fitted effect of over 35% in size
Chain of D(2) dopamine receptor (Homo sapiens) (P14416 whole entry, looked up): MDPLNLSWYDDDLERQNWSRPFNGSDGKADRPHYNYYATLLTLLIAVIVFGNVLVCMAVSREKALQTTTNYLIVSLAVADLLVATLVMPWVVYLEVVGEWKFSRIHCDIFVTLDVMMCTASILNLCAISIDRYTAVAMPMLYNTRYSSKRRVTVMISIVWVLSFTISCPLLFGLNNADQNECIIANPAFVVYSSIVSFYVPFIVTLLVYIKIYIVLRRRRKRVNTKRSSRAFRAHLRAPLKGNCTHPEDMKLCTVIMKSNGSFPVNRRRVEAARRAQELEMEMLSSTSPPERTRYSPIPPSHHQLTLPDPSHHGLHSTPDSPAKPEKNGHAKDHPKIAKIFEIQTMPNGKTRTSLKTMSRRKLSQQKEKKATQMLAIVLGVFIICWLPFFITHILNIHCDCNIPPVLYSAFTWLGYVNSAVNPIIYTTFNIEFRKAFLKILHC
Method in brief: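 HEK293 cells stably expressing DRD2 were cultured 24 h at 37 C, then given Ro20-1724 (0.1 mM final) and compounds for 10 min at room temperature. NKH477 (200nM) was then added for 30 min. cAMP was read by HTRF.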

[16] = target: D(2) dopamine receptor (Homo sapiens) (UniProt P14416); assay: Dopamine D2 receptor (DRD2) small molecule antagonists, cell-based qHTS assay (AID 1963595; active = well fitted inhibition curve with a large enough effect in the signal ratio in the repeat runs, with a control signal flat; the % refers to the signal ratio)
Method in brief: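 Human DRD2 antagonist qHTS measuring cAMP by HTRF. The cells are exposed to compound for 10 min, then to NKH477 (200 nM) and quinpirole (12 nM) for 30 min at RT, with Ro20-1724 (0.1 mM) present throughout.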

[17] = target: 5-hydroxytryptamine receptor 2A (Homo sapiens) (UniProt P28223); assay: 5-hydroxytryptamine receptor 2A (HTR2A) small molecule agonists, cell-based qHTS assay (AID 1963587); also: nearly all actives have a fitted effect of over 30% in size
Method in brief: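 HTR2A-CHO cells, plated 18 h at 37 C/5% CO2, dye-loaded 1 h at 37 C; compounds in DMSO added by pin tool (agonist mode). Intracellular calcium flux read as kinetic fluorescence on FDSS over 2 min at 1 s intervals.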

[18] = cAMP Responsive Elements (CRE) small molecule agonists, cell-based qHTS assay (AID 1963590)
Method in brief: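 Agonist mode qHTS in CRE-bla HEK 293T cells: compounds dosed from DMSO for 3 h at 37 C/5% CO2, followed by LiveBLAzer B/G FRET substrate for 2 h at room temperature.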

[19] = cAMP Responsive Elements (CRE) small molecule antagonists, cell-based qHTS assay (AID 1963591; active = well fitted inhibition curve with a large enough effect in the signal ratio in the repeat runs, not every such curve was filed as active; the % refers to the signal ratio)
Method in brief: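 Antagonist mode: test compounds are co-incubated with the adenylyl cyclase activator NKH477 (0.25 uM final) on CRE-bla HEK293T cells for 3 h at 37 °C, followed by LiveBLAzer substrate loading.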

[20] = p53 small molecule agonists, cell-based qHTS assay with rat liver microsomes (AID 1963578)
Method in brief: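 p53RE-bla cells were exposed to compounds together with rat liver microsomes (0.5 mg/mL final) and NADPH (0.5 mg/mL final) for 16 h at 37 C, then read by LiveBLAzer beta-lactamase fluorescence after 2 h at room temperature.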

Measured: Potency

CCOC(=O)COc1cc(-n2ncc(C(F)(F)F)c(C)c2=O)c(F)cc1Cl
not listed: [17] | [18] | [19] | [20]
inactive: all other assays above

CC(CC(=O)O)CC(C)(C)C (centres undefined)
not listed: [11] | [14] | [20]
inactive: all other assays above

CC1CCC(C(C)CS)CC1S (centres undefined)
not listed: [11] | [14] | [16] | [20]
inactive: all other assays above

Cc1cc(CC(=O)O)c(C)n1-c1ccc(Cl)cc1
not listed: [14] | [15] | [18] | [19] | [20]
inactive: all other assays above

OCCN(CCO)c1cccc(Cl)c1
not listed: [14] | [17] | [20]
inactive: all other assays above

CCOc1cccc(N)c1
not listed: [11] | [14] | [20]
inactive: all other assays above

C=CC(=O)OCC1CCCO1 (centres undefined)
not listed: [14] | [20]
inactive: all other assays above

CCOC(=O)CCc1ccccc1
not listed: [14] | [20]
inactive: all other assays above

CCCCCCC
not listed: [11] | [20]
inactive: all other assays above

c1cc2c3c(c1)ccc1cccc(c13)C2
not listed: [14] | [18] | [19] | [20]
inactive: all other assays above

Nc1ccc(C(=O)Oc2ccccc2)c(O)c1
not listed: [11] | [13] | [14] | [16] | [20]
inactive: all other assays above

CCc1cccc(C)c1N(C(=O)CS(=O)(=O)O)C(C)COC (centres undefined)
not listed: [14] | [20]
inactive: all other assays above

Cc1cc2c(s1)Nc1ccccc1N=C2N1CCN(C)CC1
inactive: [1] | [2] | [3] | [4] | [5] | [6] | [20] | [9] | [18] | [19]

Cc1cc(N)c(S(=O)(=O)O)cc1Cl
not listed: [14] | [20]
inactive: all other assays above
